Screening results: PubChem, National Center for Advancing Translational Sciences (NCATS)
hNpr1 antagonist = blocks ANP-stimulated signaling of human Npr1 receptor. hit rate 1.6% among 76,000. AID 1347048. P16066. HEK293 hNpr1 GloSensor cGMP, ANP-stimulated luminescence. Potency, µM (doses to about 46.3 µM), inactives show top-dose activity change, negative = inhibition, usual class: inhibitors; calls by dose curve; also: % is scaled to controls: 0 for no effect and ±100 for the full control effect; nearly all actives have a fitted effect of over 60% in size
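HEK293 cells stably expressing human Npr1 and cGMP GloSensor pGS-40F, loaded 2 h with 2% GloSensor reagent, given compound 30 min at room temperature. Luminescence read before and 20 min after 0.1 nM hNppA.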
NIH3T3 tox = NIH 3T3 cell cytotoxicity. hit rate 4.3% among 94,000. NIH 3T3 viability, CellTiter-Glo ATP luminescence, 48-72 h. Potency, µM (series often up to 96.7 µM), without a hit: at the top dose activity change, negative = cytotoxicity, usual class: inhibitors; also: % is scaled to controls: 0 for no effect and ±100 for the full control effect; nearly all actives have a fitted effect of over 55% in size
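NIH 3T3 cells at 400 cells/well received 23 nL of compound by pintool and were incubated 48 or 72 h at 37 °C. Viability was read as ATP-coupled CellTiter-Glo luminescence.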
FLuc inh = inhibitors of firefly (Photinus pyralis) luciferase; P08659; hit rate 2.5% among 76,000; Potency, µM (titrated, usually from 115 µM), hits mostly inhibitors; purified P. pyralis luciferase, luminescence, biochemical; AID 1347043; also: % is scaled to controls: 0 for no effect and ±100 for the full control effect; nearly all actives have a fitted effect of over 65% in size
Target sequence (P08659 whole entry, looked up): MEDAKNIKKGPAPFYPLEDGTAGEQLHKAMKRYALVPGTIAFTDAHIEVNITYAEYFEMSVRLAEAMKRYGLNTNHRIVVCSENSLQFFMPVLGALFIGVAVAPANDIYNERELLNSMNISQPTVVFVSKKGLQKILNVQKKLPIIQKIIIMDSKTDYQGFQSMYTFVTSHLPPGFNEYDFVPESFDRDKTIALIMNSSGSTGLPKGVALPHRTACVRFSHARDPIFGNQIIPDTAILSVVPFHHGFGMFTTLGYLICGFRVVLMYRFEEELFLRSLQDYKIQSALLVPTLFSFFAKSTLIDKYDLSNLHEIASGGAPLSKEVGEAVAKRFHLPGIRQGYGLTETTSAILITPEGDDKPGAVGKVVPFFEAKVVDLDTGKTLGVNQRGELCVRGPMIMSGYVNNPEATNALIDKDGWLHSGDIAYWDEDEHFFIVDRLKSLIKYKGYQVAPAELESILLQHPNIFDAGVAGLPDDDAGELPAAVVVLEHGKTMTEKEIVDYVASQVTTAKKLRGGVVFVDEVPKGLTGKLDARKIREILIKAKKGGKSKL
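Cell-free enzyme assay, 10nM P. pyralis luciferase, luciferin and ATP each at 10uM. Inhibition profiled over a 6-point titration, read as luminescence.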
GPT2 inhibitor = inhibitors of human GPT2 alanine aminotransferase; Q8TD30; AID 1671188; Recombinant GPT2, coupled pyruvate oxidase/HRP Amplex Red fluorescence; Potency, µM (series often up to 57.7 µM), for inactives: top-dose activity change, negative = inhibition, actives largely listed as inhibitors; hit rate 0.25% among 100,000; also: % is scaled to controls: 0 for no effect and ±100 for the full control effect; nearly all actives have a fitted effect of over 60% in size
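Fluorescence of coupled pyruvate oxidase/HRP/Amplex Red system (50uM Amplex, 30 min, dark) reports pyruvate formed by GPT2. Enzyme reaction: 10ng/uL GPT2, 2mM L-alanine, 250uM a-KG, 30 min room temperature, pH 7.5; 50uM AOA control.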
HEK cytotox = cytotoxic compounds in HEK 293 cells. hit rate 6.6% among 94,000. HEK 293 viability, ATP luminescence (CellTiter-Glo), 48-72 h. Potency, µM (doses to about 115 µM), for inactives: at the top dose activity change, negative = cytotoxicity, actives largely listed as inhibitors; also: % is scaled to controls: 0 for no effect and ±100 for the full control effect; nearly all actives have a fitted effect of over 60% in size
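HEK 293 cells seeded at 250 cells/well were exposed to compound for 48 or 72 hr at 37 degree Celsius. Viability taken as ATP content by CellTiter-Glo luminescence.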
Npr1 antag conf = hNpr1 antagonism, confirmation assay | shares compounds with hNpr1 antagonist | hit rate 76% among 1,400 | HEK293 hNpr1 cGMP GloSensor luminescence, ANP-stimulated | Potency, µM (series often up to 57.6 µM), without a hit: top-dose activity change, negative = inhibition, most hits filed as inhibitors; calls by dose curve; also: nearly all actives have a fitted effect of over 70% in size
Npr2 selectivity = selectivity test of Npr1 antagonists against human Npr2. Potency, µM (highest dose often 57.6 µM), for inactives: at the top dose activity change, negative = inhibition, hits mostly inhibitors. hit rate 67% among 1,400. shares compounds with hNpr1 antagonist. AID 1347046. HEK293 hNpr2 GloSensor cGMP luminescence, CNP-stimulated; calls by dose curve; also: nearly all actives have a fitted effect of over 70% in size
FLuc inh counter = counter-screen for Npr1 antagonists: firefly luciferase inhibitors; shares compounds with hNpr1 antagonist; purified FLuc enzyme, luminescence, Km substrate; Potency, µM (highest dose often 57.6 µM), without a hit: top-dose activity change, negative = inhibition, most hits filed as inhibitors; hit rate 0.7% among 1,400; AID 1347047; also: 0% is about no effect
GloSensor ctrl = reduces cGMP signal in GloSensor control cells | hit rate 69% among 1,400 | shares compounds with hNpr1 antagonist | HEK293 GloSensor cGMP, SNP-stimulated, luminescence | AID 1347051 | Potency, µM (top dose mostly 57.6 µM), without a hit: at the highest dose activity change, negative = inhibition, hits mostly inhibitors; calls by dose curve; also: % is scaled to controls: 0 for no effect and ±100 for the full control effect; nearly all actives have a fitted effect of over 70% in size
An asterisk follows results filed as active; i = inactive; ? = inconclusive; . = not tested or not shown; [ ] = remark or other dose. Hits are enriched below; roughly 10% of the tested compounds scored in any of these assays. Unless noted, calls follow the shape of the dose curve; as a rule, active = well fitted curve in the direction sought with a large enough effect; inconclusive = small, poorly fitted or top-dose-only effect, or another doubt; inactive = no such curve, though single readings can be large; an effect the other way counts as inactive or inconclusive. Potency is read from the fitted curve at half-maximal effect.

SMILES | hNpr1 antagonist | NIH3T3 tox | FLuc inh | GPT2 inhibitor | HEK cytotox | Npr1 antag conf | Npr2 selectivity | FLuc inh counter | GloSensor ctrl
COc1ccc(Cl)cc1NC(=O)Cn1c(N2CCC(C)CC2)nc(C)cc1=O | 11µM* | ? | i | -19% | 45µM* | 19µM* | 19µM* | 1% | 15µM*
COCCN1C(=O)c2ccccc2C(C(=O)Nc2cc(C)ccc2OC)C12CCCCC2 (stereo not given) | ? | -16% | i | i | ? | 22µM* | 12µM* | -3% | 8%
Cc1nn(Cc2ccccc2)c(C)c1[C@@H]1C=C[C@@H](NS(=O)(=O)c2cccs2)C1 | ? | ? | i | 5%[88.5 µM] | ? | ? | ? | -2%[86.2 µM] | ?
COc1ccccc1Nc1ccnc(N2CCN(C(=O)C3CCCC3)CC2)n1 | . | ? | . | i | ? | . | . | . | .
CN(C)c1ccc(CN[C@H]2CO[C@H]3[C@@H]2OC[C@H]3OC(=O)Nc2ccc(Oc3ccccc3)cc2)cc1 | ? | ? | i | -13% | ? | ? | ? | -13% | 22µM*
O=C(NCC1CC1)c1nc2c(o1)CCN(Cc1ccc3[nH]ccc3c1)CC2 | 2%[70.6 µM] | ? | i | -6%[88.5 µM] | ? | . | . | . | .
Cc1cc(C(F)(F)F)nn1CCNC(=O)c1csc(-c2cccs2)n1 | -11% | -29% | i | -18% | ? | . | . | . | .
O=C(C1CCC1)N1CCC(n2cc(-c3nc(-c4ccccc4)no3)nn2)CC1 | ? | ? | i | 5% | ? | 24µM* | 24µM* | -12% | 22µM*
CC(C)OC(=O)N1CCC(COc2ccc3c(cnn3CC[S+](C)(=O)[O-])c2)CC1 | 16µM* | ? | i | ? | ? | 16µM* | 22µM* | -12%[86.2 µM] | 14µM*
Cc1ccccc1C(=O)N1CCC2(CC1)N=C(c1ccc(Br)cc1)NO2 | 14µM* | ? | i | i | ? | 27µM* | 24µM* | 2% | 24µM*
CSc1ccc(CNC(=O)C2CCN(c3cc(C(F)(F)F)ncn3)CC2)cc1 | 13µM* | ? | i | 4% | ? | 19µM* | 22µM* | 4% | 15µM*
O=C(Cn1nc2c(cc1=O)CCCC2)NCCc1c[nH]c2ccc(F)cc12 | -1% | -18% | i | i | -41% | . | . | . | .
O=C1Nc2ccccc2OCC12CCN(Cc1ccc(C(F)(F)F)cc1)CC2 | 11µM* | -30% | i | i | ? | 24µM* | 24µM* | -2% | 24µM*
COc1ccc(-c2cc(N3CCC(NC(=O)c4ccc(Cl)cc4)C3)n[nH]2)cc1 (stereo not given) | -13% | ? | i | -15% | ? | . | . | . | .
CCOC(=O)C1=C(C)N=C2SC=C(CC(=O)N3CCCCC3)N2C1c1cccc(OC)c1 (stereo not given) | -25% | -29% | i | 1% | ? | . | . | . | .
O=C1CC(c2cn[nH]c2C(=O)O)c2c(n[nH]c2-c2cccs2)N1 (stereo not given) | 0% | 4% | i | -4% | 0% | . | . | . | .
CCCCNC(=O)c1cccc2c1CCN2C(=O)c1ccc(F)cc1 | 5% | -23% | i | i | ? | . | . | . | .
O=C(NC1CN(c2ccnc3ccnn23)C1)c1ccccc1Cl | . | -13%[138 µM] | . | -6%[88.5 µM] | -21%[172 µM] | . | . | . | .
CN(Cc1nc(Cc2ccccc2Cl)no1)Cc1cccc2cnccc12 | 14µM* | ? | i | i | ? | 11µM* | 12µM* | 0% | 11µM*
COCC(=O)N1CCC2(CC1)OC(=O)N(Cc1ccc(O)cc1)C2(C)c1ccccc1 (stereo not given) | 4%[70.6 µM] | ? | i | 1%[88.5 µM] | i | . | . | . | .
CCC1Oc2ccc(NC(=O)c3ccccc3OC(C)=O)cc2CN(Cc2ccccc2F)C1=O (stereo not given) | 0.71µM* | 14µM* | i | -21% | 25µM* | 24µM* | 24µM* | -4% | 22µM*
Cc1ccc(NC(=O)CN2C(=O)NC(c3ccc(Cl)cc3)C3=C2COC3=O)c(C)c1 (stereo not given) | -20% | ? | i | 0% | ? | . | . | . | .
CCOc1ccc(C(=O)N2C[C@@H](CO)[C@H](c3nc(C4CC4)no3)C2)cc1 | 4% | -5% | i | 3% | ? | . | . | . | .
Cc1nn2c(c1-c1ccccc1OCc1ccccc1)N(C(=O)Cc1ccccn1)CCC2 | ? | ? | i | -7%[88.5 µM] | ? | 20µM* | 13µM* | 1%[86.2 µM] | -20%[86.2 µM]
c1ccc(CCc2noc(-c3ccc(NCCN4CCCC4)nc3)n2)cc1 | -25% | ? | ? | ? | ? | . | . | . | .
SMILES | hNpr1 antagonist | NIH3T3 tox | FLuc inh | GPT2 inhibitor | HEK cytotox | Npr1 antag conf | Npr2 selectivity | FLuc inh counter | GloSensor ctrl
COCCOCC(=O)NCC12CCC=C1N(C)C(=O)CC2 (stereo not given) | . | -20% | . | i | 1% | . | . | . | .
CN1Cc2ccc(NCc3ccccc3)nc2C(C)(C(=O)NCc2cccnc2)C1 (stereo not given) | -8%[70.6 µM] | ? | i | -1%[88.5 µM] | ? | . | . | . | .
O=[S+]1([O-])c2cnccc2OC(Cn2cccc2)CN1Cc1cccc(F)c1 (stereo not given) | . | -12%[46.1 µM] | . | i | ? | . | . | . | .
CCCNCc1ccc(-c2ccccc2)o1 | -1% | i | i | ? | -6% | . | . | . | .
COc1ccc(OC)c(NC(=O)Cn2c(N3CCc4ccccc4C3)nc(C)cc2=O)c1 | ? | 28µM* | i | i | 32µM* | ? | ? | 1% | ?
Brc1ccc(CN2CCC(c3nc4ccncc4[nH]3)C2)cc1 (stereo not given) | 11µM* | ? | i | 5% | ? | 24µM* | 22µM* | -1% | ?
